Compound activity from PubChem BioAssay.
The entries come from a sample that favours hits as a whole.
IDE exosite inh: displaces the probe from the exo-site of human IDE; P14735; purified IDE, FL-6b probe fluorescence polarization; active compounds read low; z-score at 20 µM; 6.3% of 17,000 active; AID 1259349;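 active = z-score of -3 or lower, meaning strong loss of probe binding signal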;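 note: His-tagged human IDE residues 42-1019 made in E. coli with 30 nM FL-6b probe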
The depositor's hits bear a star; ! = not active in a repeat.

SMILES	IDE exosite inh
C[C@@H]1CCCCO[C@@H](CN(C)C(=O)Nc2ccc(C(F)(F)F)cc2)[C@H](C)CN([C@@H](C)CO)C(=O)c2cc(NS(=O)(=O)c3cn(C)cn3)ccc2O1	-0.05
CCC(=O)NC[C@H]1N[C@H](CO)[C@@H]1c1ccc(-c2ccccc2F)cc1	-0.8
C[C@@H]1CN([C@@H](C)CO)C(=O)c2ccccc2-c2ccccc2CO[C@H]1CN(C)S(=O)(=O)c1ccc([N+](=O)[O-])cc1	-0.8
CCS(=O)(=O)N1CCCCN2[C@H](CO)[C@@H](c3ccc(-c4ccccc4F)cc3)[C@H]2C1	1.9
COc1ccccc1-c1ccc([C@@H]2[C@@H](CO)N3CCCCN(S(=O)(=O)c4cn(C)cn4)C[C@@H]23)cc1	-15*
O=C1CN(S(=O)(=O)Cc2ccccc2)C[C@@H]2[C@H](c3ccc(C#Cc4ccccc4)cc3)[C@@H](CO)N12	0.81
Cc1ccc(S(=O)(=O)Nc2ccc3c(c2)C(=O)N(C)[C@H]2CC[C@@H](CC(=O)NCCc4ccncc4)O[C@@H]2CO3)cc1	0.0011
COCC(=O)N1CCCCN2[C@H](C1)[C@H](c1ccc(-c3ccccc3)cc1)[C@@H]2CO	-0.42
CS(=O)(=O)N1CC(=O)N2[C@H](CO)[C@@H](c3ccc(C#Cc4ccc(F)cc4)cc3)[C@H]2C1	0.85
Cc1ccc(-c2ccccc2[C@@H]2[C@H](C#N)N(C(=O)Cc3cccnc3)[C@H]2CO)cc1	3.8
COc1ccccc1C#Cc1ccc([C@H]2[C@@H](CO)N3CCCCN(C(=O)C4CCC4)C[C@H]23)cc1	-10*
C/C=C/c1ccc([C@@H]2[C@@H](CO)N3C(=O)CN(C(=O)Cc4cccnc4)C[C@@H]23)cc1	3.2
COc1ccc(NC(=O)N2CCCCN3[C@H](CO)[C@@H](c4ccc(-c5ccccc5C)cc4)[C@@H]3C2)cc1	0.55
C[C@H](CO)N1C[C@H](C)[C@@H](CN(C)C)Oc2ccc(NS(C)(=O)=O)cc2C1=O	0.55
COc1cccc(C#Cc2ccc([C@@H]3[C@@H](CO)N(C(=O)c4ccccn4)[C@H]3C#N)cc2)c1	-0.51
CS(=O)(=O)N1CC(=O)N2[C@H](CO)[C@H](c3ccc(C#Cc4cccc(F)c4)cc3)[C@@H]2C1	-9*
Cc1ccccc1-c1ccc([C@@H]2[C@H](CO)N3CCCCN(C(=O)Nc4ccccc4)C[C@@H]23)cc1	-5*
CCCNC(=O)N1C[C@@H]2N[C@H](C1)C2c1ccc(-c2cccnc2)cc1 (stereo not given in full)	1.8
CCC(=O)N1CC(=O)N2[C@H](C1)[C@H](c1ccc(C#Cc3cccnc3)cc1)[C@@H]2CO	-3*
C[C@H](CO)N1C[C@H](C)[C@@H](CN(C)S(=O)(=O)c2cn(C)cn2)OCc2ccccc2-c2ccccc2C1=O	0.14
O=C(Cc1ccccn1)N1CC(=O)N2[C@H](C1)[C@@H](c1ccc(-c3ccc(F)cc3)cc1)[C@@H]2CO	1.9
Cc1ccccc1-c1ccc([C@H]2[C@H](CO)N3CCCCN(C(=O)CN4CCOCC4)C[C@@H]23)cc1	-3.7*
COc1ccc(C#Cc2ccc([C@@H]3[C@H]4CN(S(=O)(=O)c5ccccc5)CCCCN4[C@H]3CO)cc2)cc1	-0.32
COc1ccc(C#Cc2ccc([C@@H]3[C@H](CO)N4CCCCN(C(=O)Nc5ccccc5)C[C@@H]34)cc2)cc1	4
COCC(=O)N1CCC2(CC1)CN(Cc1ccccc1Cl)[C@H](CO)c1[nH]c3cc(OC)ccc3c12	-1.8
SMILES	IDE exosite inh
C/C=C/c1ccc([C@H]2[C@@H](CO)N[C@@H]2CNC(=O)C2CCCCC2)cc1	3.9
Cc1noc(C)c1NC(=O)N[C@H]1C=C[C@H](CC(=O)Nc2ccc(-c3ccccc3)cc2)O[C@H]1CO	-0.58
COCC(=O)N1CC(=O)N2[C@H](CO)[C@H](c3ccc(Br)cc3)[C@H]2C1	1.4
COc1ccccc1-c1ccc(C2[C@@H]3CN(C(=O)c4ccncc4)C[C@H]2N3)cc1 (stereo not given in full)	-7.3*!
N#C[C@@H]1[C@@H](c2ccc(C#Cc3cccnc3)cc2)[C@@H](CO)N1C(=O)NC1CCCCC1	-0.51
COc1ccccc1-c1ccccc1[C@@H]1[C@@H](CO)N(C(=O)C2CCC2)[C@H]1C#N	2.7
C[C@@H]1CN([C@@H](C)CO)C(=O)c2cc(NS(=O)(=O)c3ccccc3)ccc2O[C@@H](C)CCCCO[C@@H]1CN(C)C(=O)C1CCCCC1	0.062
CN(C)C(=O)c1ccc(-c2ccc(C3[C@@H]4CN(Cc5nccs5)C[C@H]3N4)cc2)cc1 (stereo not given in full)	-2
COc1ccccc1NC(=O)N1CCCCN2[C@@H](CO)[C@H](c3ccc(C#Cc4ccccc4)cc3)[C@@H]2C1	-2.5
COc1cccc(-c2ccc([C@H]3[C@H](C#N)N(C(=O)Cc4ccncc4)[C@H]3CO)cc2)c1	-2.7
CN(C)CC(=O)N1CCCCN2[C@H](C1)[C@H](c1ccc(/C=C/c3ccccc3)cc1)[C@@H]2CO	-7.3*
N#C[C@H]1[C@@H](c2ccc(-c3ccccc3F)cc2)[C@H](CO)N1C(=O)C1CCC1	-0.67
CCN(C[C@@H]1[C@@H](c2ccccc2)[C@H](CO)N1CC1CC1)C(=O)c1ccccn1	1.1
N#C[C@H]1[C@@H](c2ccc(C3=CCCCC3)cc2)[C@@H](CO)N1S(=O)(=O)c1ccccc1	1.1
COc1ccc(-c2ccccc2[C@H]2[C@@H](CO)N(C(=O)C3CCOCC3)[C@H]2C#N)cc1	0.083
CN(C)C(=O)c1cccc(-c2ccccc2[C@@H]2[C@@H](CO)N(C(=O)C3CCC3)[C@H]2C#N)c1	2.1
Cc1ccccc1S(=O)(=O)N1CC(=O)N2[C@@H](CO)[C@@H](c3ccc(C#CCN(C)C)cc3)[C@@H]2C1	4.1
CC(C)C#Cc1ccc([C@@H]2[C@@H](CO)N3CCCCN(C(=O)NC(C)C)C[C@@H]23)cc1	1.1
COc1ccc(C#Cc2ccc([C@H]3[C@@H](CO)N4C(=O)CN(C(=O)C5CCOCC5)C[C@H]34)cc2)cc1	-1.4
O=C(NC1CCCCC1)N1CC(=O)N2[C@H](C1)[C@@H](c1ccc(/C=C/c3ccccc3)cc1)[C@@H]2CO	-1.7
N#C[C@@H]1[C@H](c2ccc(-c3ccccc3F)cc2)[C@@H](CO)N1C(=O)C1CCC1	-0.3
O=C(NC[C@H]1N[C@H](CO)[C@@H]1c1ccccc1)C1CC1	3
Cc1noc(C)c1NC(=O)N1C[C@@H](O)COC[C@@H]2O[C@H](CC(=O)N[C@H]3CCN(Cc4ccccc4)C3)CC[C@H]21	0.14
C[C@@H]1CN([C@H](C)CO)C(=O)CCCn2nncc2CO[C@@H]1CN(C)C(=O)Nc1cccc(Oc2ccccn2)c1	-1.6
CN(C)C(=O)[C@@H]1[C@@H](CO)[C@@H]2Cn3c(ccc(/C=C/c4ccccc4)c3=O)[C@@H]2N1C(=O)c1cccnc1	-0.64
COc1cccc(C#Cc2ccc([C@@H]3[C@@H](CO)N4C(=O)CN(C(=O)Cc5cccnc5)C[C@@H]34)cc2)c1	-1.4
O=C(Cc1ccncc1)NCC[C@@H]1CC[C@@H](NS(=O)(=O)c2ccccc2Cl)[C@H](CO)O1	-0.088
COCC#Cc1ccc([C@H]2[C@@H](CO)N3CCCCN(Cc4ccncc4)C[C@H]23)cc1	3.8
Cc1ccccc1-c1ccc([C@@H]2[C@@H](CO)N3C(=O)CN(C(=O)Nc4ccc(F)cc4)C[C@@H]23)cc1	-11*
O=C(C1CCOCC1)N1CC(=O)N2[C@H](C1)[C@H](c1ccc(/C=C/c3ccccc3)cc1)[C@@H]2CO	-3.3*
